From PubChem BioAssay
A selection: hits, their analogues and other compounds. The true share with any hit is near 21%.
CHX counter: counter-screen for Shiga toxin inhibitors: cycloheximide protein synthesis inhibition | cell reporter, cycloheximide protein synthesis inhibition counterscreen | max response, % | 300,000 tested, 12% active | AID 2314; in the data active means max response mostly above about 13%, no sharp cut-off; inactive means mostly below about 14%; further: read at 38.3 µM for the half of the compounds with a filed dose; 0% is about no effect
Pf growth 48h: inhibits P. falciparum growth in the first generation, 48 h. P. falciparum luciferase growth in erythrocytes, 48 h. Potency, µM (series often up to 28.7 µM), inactives show at the top dose activity change, negative = inhibition, actives largely listed as inhibitors. 310,000 tested, 5.9% active; further: potency means the concentration at half of the fitted maximal effect; on the % scale 0 is the no-effect control and ±100 the full control effect
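Erythrocytes infected with P. falciparum carrying an integrated firefly luciferase reporter (2% hematocrit, 0.1% parasitemia final) were exposed to compounds in RPMI 1640 with 0.5% Albumax at 37 C, 5% CO2. Growth inhibition was scored as reduced luminescence.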
Sm TGR inh: blocks Schistosoma mansoni thioredoxin glutathione reductase; 360,000 tested, 3% active; AID 485364; Q962Y6; purified TGR, DTNB reduction, TNB absorbance 405 nm; Potency, µM (doses to about 114 µM), for the others: top-dose activity change, negative = inhibition, actives largely listed as inhibitors; further: potency means the concentration at half of the fitted maximal effect; on the % scale 0 is the no-effect control and ±100 the full control effect; nearly all actives have a fitted effect of over 60% in size
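TGR 20 nM + NADPH 100 uM (dispensed conc.), cpd preinc 15 min RT; start with NADPH (500 uM addition) then DTNB (15 mM addition). Kinetic TNB absorbance, 405 nm filter. Four-parameter Hill fit across titration.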
NS1 function inh: blocks influenza NS1 protein function | Potency, µM (top dose mostly 46.1 µM), inactives show at the top dose activity, positive = more growth | 270,000 tested, 0.4% active; calls by dose curve; further: potency means the concentration at half of the fitted maximal effect; actives are rising curves; nearly all actives have a fitted effect of over 50% in size
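A cell-based growth assay was used: compounds that relieve NS1-induced slow growth of budding yeast raise OD600. Assay medium was yeast nitrogen base with ammonium sulphate and -URA supplement, pH 6.0, with 2% galactose.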
Shiga inhibitor: inhibitors of Shiga toxin in Vero cells; Vero cells, Shiga toxin protein synthesis inhibition reporter; inhibition, % at 38.7 µM; 290,000 tested, 9.2% active; AID 2315; in the data active means inhibition mostly above about 28%, no sharp cut-off; inactive means mostly below about 43%; further: 0% is about no effect
Pf growth 96h: P. falciparum growth inhibition at 96 hour, primary screen for plastid delayed-death inhibitors; P. falciparum luciferase reporter growth, 96 h; Potency, µM (highest dose often 28.7 µM), without a hit: at the highest dose activity change, negative = inhibition, hits mostly inhibitors; 320,000 tested, 6.9% active; further: potency means the concentration at half of the fitted maximal effect; on the % scale 0 is the no-effect control and ±100 the full control effect
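Parasite growth measured via integrated firefly luciferase reporter in P. falciparum. Infected erythrocytes at 2% hematocrit, 0.05% parasitemia final were treated 96 hours at 37 C under 5% CO2, and luminescence was read.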
* marks the source's active call; other numbers are inactive results; i = inactive; ? = inconclusive; / = no result given; [ ] = another dose, or the depositor's remark. Unless noted, the call rests on the fitted dose curve; in most records, active means well fitted curve in the direction sought with a large enough effect; inconclusive means small, poorly fitted or top-dose-only effect, or another doubt; inactive means no such curve, though single readings can be large; an effect the other way counts as inactive or inconclusive.

SMILES	CHX counter	Pf growth 48h	Sm TGR inh	NS1 function inh	Shiga inhibitor	Pf growth 96h
O=C(N1CCCCC1)C1(c2ccccc2)CCOCC1	3.8	-5.2%	0.0%	?	23.0	11.7µM*
Cc1ccc(NC(=O)CCNS(=O)(=O)c2ccc3c(c2)CCC(=O)N3)cc1C	-4.7	4.2%	-12.0%	5.2%	3.2	?
COc1ccc(NC(=O)CSc2nnc(Cc3cccn3C)n2-c2ccc(F)cc2)cc1OC	6.5	?	44.7µM*	?	15.3	?
N#Cc1ccc2c(c1)C[C@]1(CCCCN3C(=O)c4ccccc4C3=O)OC3=C(C(=O)OC4(CCCCC4)C3)C2O1	-0.8	?	-33.6%[22.9 µM]	-5.3%	i	?
O=C(N/N=C/c1c(O)n(Cc2ccc(F)cc2)c(=O)[nH]c1=O)c1ccccc1O	8.6	11.6%	35.5µM*	?	50.2	?
COCCNc1cc(C)nc2cc(-c3ccc(C)cc3)nn12	15.3*	23.9%	6.3%	1.5%	99.9	4.5%
O=C(CCNC(=O)c1ccc(Br)cc1)NCc1ccco1	/	37.8%	-19.3%	/	/	27.4%
CCOC(=O)CNc1cccc(C(F)(F)F)c1	6.0	21.2%	-1.2%	/	-2.0	69.7%
O=C(O)c1ccc(/C=C/C(=O)c2ccc3c(c2)OCCCO3)cc1	104.6*	54.0%	-9.9%	-2.9%	92.3*	102.5%
COc1ccc(C(=O)Nc2ccccc2C(=O)N2CCOCC2)cc1	-5.2	13.9%	-10.5%	-0.1%	-8.5	-18.5%
COc1ccc(N2CCN(C(=N)/C(C(C)=O)=C(\C)O)CC2)cc1	-3.1	20.4%	0.0%	6.9%	-13.5	122.7%
Cn1ccnc1SCC(=O)c1ccc([N+](=O)[O-])cc1	-2.0	10.2%	/	4.1%	22.1	?
Cc1cccc(OC(=O)c2cc(-c3ccc(Cl)cc3)on2)c1C	/	/	5.7%	/	/	/
CC(=O)c1ccc(N/C=C/C(=O)c2ccc(Br)cc2)cc1	11.1*	111.1%	15.7%	8.0%	21.9*	?
Cc1nn(CCCC(=O)NCc2ccccc2)c(=O)c2c1sc1ccccc12	/	/	-13.0%	/	/	/
CCN(c1ccccc1)S(=O)(=O)c1ccc(Cl)c(NC(=O)COC(=O)C2CC2C)c1 (configuration not stated)	-2.8	-13.2%	-3.5%	/	-6.8	-1.7%
N/C(=N\OC(=O)CCCOc1ccccc1)c1cccc(Br)c1	-2.8	-10.6%	-17.0%	-5.3%	-0.6	43.9%
CC1CN(C(=O)COC(=O)c2ccc(N(C)C)cc2)CC(C)O1 (configuration not stated)	0.4	9.8%	-8.2%	7.4%	19.2	22.5%
COc1ccc(Cn2c(C(=O)O)c(CNC3CCC(C)CC3)c3ccc(C)cc32)cc1 (configuration not stated)	/	/	0.5%	/	/	/
CC(C)c1cccc(C(C)C)c1NC1=NS(=O)(=O)c2ccccc21	/	/	1.9%	/	/	/
COc1ccc(/C=N/N2CCOCC2)cc1OCc1ccccc1	8.7	22.4%	0.8%	/	16.4	7.5%
COC(=O)c1c(NC(=O)COC(=O)[C@@H](NS(=O)(=O)c2ccc(C)cc2)C(C)C)sc2c1CCC2	-1.2	?	-7.7%	28.5%	19.8	?
Cc1nc(C(C)NC(=O)CCc2nnc(CCCc3ccccc3)o2)c(C)s1 (configuration not stated)	31.7*	-2.9%	3.6%[57.1 µM]	-1.5%	74.8*	-25.1%
CCOC(=O)[C@H]1[C@H]2COc3cc(OC)ccc3[C@@H]2N2C(=O)c3cc(C)ccc3NC(=O)[C@@]12C	/	4.65µM*	2.4%	/	/	2.33µM*
CC(C)OCCCn1c(-c2ccco2)nc2nc3ccccc3nc21	13.2*	?	50.1µM*	-38.1%	21.2	3.29µM*
SMILES	CHX counter	Pf growth 48h	Sm TGR inh	NS1 function inh	Shiga inhibitor	Pf growth 96h
C=C(C)CSc1cc(C)nc2c(-c3ccccc3)c(C)nn12	36.0*	6.57µM*	?	-6.0%	34.0	10.4µM*
COc1ccc(CNc2ccc([N+](=O)[O-])cn2)cc1	28.0*	143.7%	4.2%	0.7%	59.1*	-24.8%
COc1ccccc1N1C(=O)CC(Nc2ccc(N3CCOCC3)cc2)C1=O (configuration not stated)	-3.3	?	20µM*	-6.8%	-4.6	/
Cc1ccc(SCC(=O)NC(=O)Nc2ccc3c(c2)OCCO3)c(C)c1	-3.6	13.6%	2.5%	2.2%	-6.1	488.0%
COc1ccc(C(=O)OCCN2CCOCC2)cc1	25.2*	29.0%	7.8%	11.5%	43.9*	14.0%
COc1ccc(OCCCC(=O)OCC(=O)NNC(=O)c2ccc([N+](=O)[O-])cc2)cc1	/	40.0%	1.8%	/	/	35.5%
Cn1cccc1Cc1nnc(SCC(=O)Nc2ccccc2)n1-c1ccc(F)cc1	3.4	?	-22.5%	-5.7%	1.8	-1.6%
Cc1cc2nc(C3CCCN(C(=S)Nc4ccccc4)C3)[nH]c2cc1C (configuration not stated)	34.8*	-11.0%	26.3%	12.1%	58.7	1.1%
Cc1cc(C)c[n+](-c2[nH]c(=O)sc2/C=N/NC([S-])=Nc2ccccc2)c1	-3.6	-14.5%	-8.9%	4.7%	-6.2	89.1%
CC(C)CNC(=O)Nc1ccc(F)c(Cl)c1	26.1*	4.1%	/	-31.3%	40.1	?
O=C(COC(=O)CNC(=O)c1ccc(Cl)c([N+](=O)[O-])c1)NC(=O)c1ccccc1	-0.2	-11.7%	-0.2%	7.8%	-5.3	34.8%
O=C(CSc1nnc(-c2cccnc2)n1Cc1ccco1)Nc1nc(-c2ccc(F)cc2)cs1	-2.0	20.7%	?	4.2%	8.2	/
CC(=O)Oc1ccc(C)cc1-n1nc2ccccc2n1	60.5*	205.2%	8.6%	-20.6%	130.9*	-10.7%
CCc1ccc(CN2CCN(S(=O)(=O)Cc3ccccc3)CC2)cc1	-4.8	0.8%	33.6%	-0.1%	-19.9	3.29µM*
Cc1nc2ccc(NC(=O)c3ccc([N+](=O)[O-])cc3)cc2[nH]1	13.7*	90.1%	-3.0%	5.9%	24.3	99.2%
CCOc1ccc(N2CC(C(=O)NCCCc3ccccc3)CC2=O)cc1 (configuration not stated)	/	?	-4.7%	/	/	?
S=C(N/N=C/c1ccccc1)N1CCOCC1	39.9*	-28.6%	-1.4%	-13.5%	56.7*	?
CCCn1c(=O)c2sccc2n2c(CCCC(=O)NCCOC)nnc12	/	/	-0.8%	/	/	/
O=C(NCc1cn2ccccc2n1)c1ccco1	24.7*	60.1%	-16.0%	15.6%	36.6	-12.4%
Cc1nonc1C1CCCN1C(=O)c1cc(COc2ccc(F)cc2F)on1 (configuration not stated)	41.1*	48.6%	6.9%	-4.2%	102.6*	?
O=C(CCCSc1ccccc1)Nc1ccc(Cl)c(S(=O)(=O)N2CCOCC2)c1	/	13.1µM*	-10.7%	/	/	10.4µM*
Cc1ccc(NC(=O)CSc2nc3nc(C)cc(C)c3c(=O)[nH]2)cc1	9.2	27.5%	9.4%	4.4%	-29.7	2.33µM*
Cc1ccc(S(=O)(=O)N2CCOC23CCN(C(=O)c2cc(Cl)ccc2Cl)CC3)cc1	0.4	?	-14.4%	-59.9%	-5.1	-10.3%
